The supplement of paper PMC12645437, “Orthogonal IMiD-Degron Pairs Induce Selective Protein Degradation in Cells” (ACS Chemical Biology, 2025)
In all, about 8,300 sequences were measured (“log2 fold change of degron read counts, EGFP-low vs EGFP+ sorted cells (limma voom), compound-induced degradation”: median about -1.1, highest 2% from about 3.2 on). What follows is part of a selection rich in the highest values, with near analogues and random picks from the rest.

T1: CRBN, Q96SW2
T1 chain: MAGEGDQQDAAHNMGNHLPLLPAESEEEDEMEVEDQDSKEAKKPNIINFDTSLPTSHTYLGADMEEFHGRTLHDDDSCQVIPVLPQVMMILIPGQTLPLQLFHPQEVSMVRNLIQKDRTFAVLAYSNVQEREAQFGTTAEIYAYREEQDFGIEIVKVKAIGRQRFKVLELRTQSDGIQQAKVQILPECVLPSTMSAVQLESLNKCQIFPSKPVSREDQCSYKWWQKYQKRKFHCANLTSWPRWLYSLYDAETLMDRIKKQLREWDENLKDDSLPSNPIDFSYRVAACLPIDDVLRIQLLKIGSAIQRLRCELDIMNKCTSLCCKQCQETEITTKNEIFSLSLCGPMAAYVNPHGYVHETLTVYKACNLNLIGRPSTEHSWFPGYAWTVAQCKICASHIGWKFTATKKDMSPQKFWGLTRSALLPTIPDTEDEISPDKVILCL

B1: 46F_47S_49N_50Q_52G_53H_54T_55F_67L_, Q9UKT9 (peptide)
chain: FSCNQCGHTFTQKGNLLRHIKL
B2: 46F_47M_49N_50V_52G_53A_54D_55F_67L_, Q9UKT9 (peptide)
chain: FMCNVCGADFTQKGNLLRHIKL
B3: 46L_47Y_49P_50I_52G_53F_54I_55C_67L_, Q9UKT9 (peptide)
chain: LYCPICGFICTQKGNLLRHIKL
B4: 46F_47S_49N_50V_52G_53A_54P_55F_67L_, Q9UKT9 (peptide)
chain: FSCNVCGAPFTQKGNLLRHIKL
B5: 46F_47S_49E_50I_52G_53A_54G_55F_67L_, Q9UKT9 (peptide)
chain: FSCEICGAGFTQKGNLLRHIKL
B6: 46F_47V_49E_50I_52G_53A_54G_55F_67L_, Q9UKT9 (peptide)
chain: FVCEICGAGFTQKGNLLRHIKL
B7: 46F_47C_49E_50I_52G_53A_54G_55F_67L_, Q9UKT9 (peptide)
chain: FCCEICGAGFTQKGNLLRHIKL
B8: 46F_47K_49E_50I_52G_53A_54G_55F_67L_, Q9UKT9 (peptide)
chain: FKCEICGAGFTQKGNLLRHIKL
B9: 46F_47M_49E_50I_52G_53A_54G_55F_67L_, Q9UKT9 (peptide)
chain: FMCEICGAGFTQKGNLLRHIKL
B10: 46F_47I_49P_50I_52G_53R_54G_55F_67L_, Q9UKT9 (peptide)
chain: FICPICGRGFTQKGNLLRHIKL
B11: 46F_47T_49P_50I_52G_53H_54H_55F_67L_, Q9UKT9 (peptide)
chain: FTCPICGHHFTQKGNLLRHIKL
B12: 46F_47T_49E_50Q_52G_53A_54K_55F_67L_, Q9UKT9 (peptide)
chain: FTCEQCGAKFTQKGNLLRHIKL
B13: 46F_47Q_49P_50V_52G_53A_54V_55F_67L_, Q9UKT9 (peptide)
chain: FQCPVCGAVFTQKGNLLRHIKL
B14: 46F_47G_49P_50V_52G_53A_54V_55F_67L_, Q9UKT9 (peptide)
chain: FGCPVCGAVFTQKGNLLRHIKL
B15: 46F_47V_49P_50V_52G_53A_54V_55F_67L_, Q9UKT9 (peptide)
chain: FVCPVCGAVFTQKGNLLRHIKL
B16: 46F_47V_49P_50Q_52G_53A_54V_55F_67L_, Q9UKT9 (peptide)
chain: FVCPQCGAVFTQKGNLLRHIKL
B17: 46F_47Y_49N_50I_52G_53A_54V_55F_67L_, Q9UKT9 (peptide)
chain: FYCNICGAVFTQKGNLLRHIKL
B18: 46F_47F_49P_50Q_52G_53A_54V_55F_67L_, Q9UKT9 (peptide)
chain: FFCPQCGAVFTQKGNLLRHIKL
B19: 46F_47Q_49N_50I_52G_53A_54V_55F_67L_, Q9UKT9 (peptide)
chain: FQCNICGAVFTQKGNLLRHIKL
B20: 46F_47S_49P_50V_52G_53A_54V_55F_67L_, Q9UKT9 (peptide)
chain: FSCPVCGAVFTQKGNLLRHIKL
B21: 46F_47D_49P_50V_52G_53A_54V_55F_67L_, Q9UKT9 (peptide)
chain: FDCPVCGAVFTQKGNLLRHIKL
B22: 46F_47M_49P_50V_52G_53A_54V_55F_67L_, Q9UKT9 (peptide)
chain: FMCPVCGAVFTQKGNLLRHIKL
B23: 46F_47K_49N_50I_52G_53A_54V_55F_67L_, Q9UKT9 (peptide)
chain: FKCNICGAVFTQKGNLLRHIKL
B24: 46F_47Q_49P_50Q_52G_53A_54V_55F_67L_, Q9UKT9 (peptide)
chain: FQCPQCGAVFTQKGNLLRHIKL
B25: 46F_47H_49D_50Q_52G_53A_54P_55F_67L_, Q9UKT9 (peptide)
chain: FHCDQCGAPFTQKGNLLRHIKL
B26: 46F_47K_49S_50V_52G_53H_54P_55F_67L_, Q9UKT9 (peptide)
chain: FKCSVCGHPFTQKGNLLRHIKL
B27: 46F_47Y_49P_50I_52G_53H_54M_55F_67L_, Q9UKT9 (peptide)
chain: FYCPICGHMFTQKGNLLRHIKL
B28: 46F_47E_49D_50V_52G_53A_54M_55F_67L_, Q9UKT9 (peptide)
chain: FECDVCGAMFTQKGNLLRHIKL

Target: T1, CRBN, Q96SW2
Test: log2 fold change of degron read counts, EGFP-low vs EGFP+ sorted cells (limma voom), compound-induced degradation; higher = more compound-induced degradation of the degron-EGFP fusion; degrons are variants of IKZF1/3 zinc finger 2; compound dose not given here
Details: Jurkat, 18 h
[1] = compound: compound 19 (5-tert-butyl-thalidomide)
[2] = compound: compound 22 (5-morpholino-thalidomide)
[3] = compound: compound 33 (diphenyl IMiD analogue)
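Note: pooled lentiviral library of zinc finger degron-EGFP fusions in mCherry-positive Jurkat cells, FACS-sorted after compound exposure, with degron abundance counted by next-generation sequencing.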

| Sequence | log2 fold change of degron read counts [1] | log2 fold change of degron read counts [2] | log2 fold change of degron read counts [3] | log2 fold change of degron read counts (compound: thalidomide) |
| --- | --- | --- | --- | --- |
| B1 | -2.44 | -2.51 | -2.85 | -2.59 |
| B2 | -2.78 | -2.8 | 1.31 | -1.76 |
| B3 | 2.94 | 2.9 | 1.98 | 0.937 |
| B4 | 0.819 | 0.453 | -0.105 | 0.146 |
| B5 | 3.39 | 1.57 | 1.23 | 0.613 |
| B6 | 1.53 | 3.07 | 1.92 | 3.23 |
| B7 | 3.68 | 2.09 | 1.63 | 1.42 |
| B8 | 2.69 | -0.466 | -0.772 | 0.328 |
| B9 | 2.81 | 1.95 | 2.73 | 1.31 |
| B10 | -2.06 | -1.04 | -0.776 | 0.0621 |
| B11 | -2.5 | -2.32 | -1.56 | -1.14 |
| B12 | -1.64 | -1.04 | -1.94 | 0.449 |
| B13 | -0.23 | 3.11 | 2.75 | 3.75 |
| B14 | 3.56 | 2.4 | 2.72 | 1.15 |
| B15 | -0.832 | 1.08 | 1.95 | 1.7 |
| B16 | -2.28 | -1.6 | 0.556 | -0.724 |
| B17 | 1.85 | 2.59 | 1.47 | -0.489 |
| B18 | 0.252 | 0.896 | 0.248 | -0.636 |
| B19 | -1.01 | 2.01 | 1.99 | 3.47 |
| B20 | 1.86 | 1.28 | 2.79 | 1.39 |
| B21 | 0.0323 | -0.349 | 1.32 | 1.15 |
| B22 | -1.41 | -0.169 | 1.97 | 1.09 |
| B23 | -2.43 | -2.68 | -2.59 | -1.81 |
| B24 | -1.53 | 0.725 | 0.715 | 3.42 |
| B25 | -0.672 | -1.82 | -1.8 | -2.97 |
| B26 | -2.15 | -2.09 | -2.23 | -1.7 |
| B27 | -1.06 | -1.25 | -0.462 | -1.34 |
| B28 | -2.71 | -3.65 | -2.05 | -1.53 |
